For 19 compounds, growth inhibition results are on record in PubChem BioAssay (NCI).

Test [1] is described as follows: NCI Yeast Anticancer Drug Screen. Data for the rad50 strain (AID 155).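 Note: 0% = growth of vehicle-only cultures of the same strain.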 The conditions noted are these: S. cerevisiae rad50 strain growth inhibition, active compounds read high; at 50.0 µM unless noted. In short, it runs like this:
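Inhibition values express reduced yeast growth in compound-treated cultures relative to vehicle-treated controls.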

Test [2] can be described thus: NCI Yeast Anticancer Drug Screen. Data for the mec2-1 strain (AID 157). The conditions noted are these: S. cerevisiae mec2-1 strain, active compounds read high; at 50.0 µM unless noted. Summed up: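 Mutant yeast (mec2-1) grown with compound; growth inhibition relative to vehicle control reported.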
Test [3] is described as follows: NCI Yeast Anticancer Drug Screen. Data for the sgs1 mgt1 strain (AID 161).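 Note: 0% = growth of cultures given vehicle only.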 The conditions noted are these: S. cerevisiae sgs1 mgt1 strain, active compounds read high; at 50.0 µM unless noted. Summed up: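 Compounds are added to genetically altered yeast, and growth is compared with cultures given vehicle alone to give percent inhibition.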
Test [4] in a line: NCI Yeast Anticancer Drug Screen. Data for the cln2 rad14 strain (AID 165).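 Note: 0% = growth equal to vehicle treated cultures.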 The conditions noted are these: S. cerevisiae cln2 rad14 strain, active compounds read high; at 50.0 µM unless noted. Summed up:
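Readout is yeast growth inhibition versus vehicle-treated controls, using a strain with cln2 and rad14 alterations exposed to compound.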

Test [5] is described as follows: NCI Yeast Anticancer Drug Screen. Data for the bub3 strain (AID 167). The conditions noted are these: S. cerevisiae bub3 mutant strain, active compounds read high; at 50.0 µM unless noted. Summed up: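 Steps: expose the mutant yeast strain to compound; grow alongside vehicle-treated cultures; measure growth; express inhibition against the vehicle cultures.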
The nature of test [6]: NCI Yeast Anticancer Drug Screen. Data for the mlh1 rad18 strain (AID 175). The conditions noted are these: S. cerevisiae mlh1 rad18 strain growth inhibition, active compounds read high; at 50.0 µM unless noted. In short, it runs like this:
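Genetically defined yeast (DNA repair-deficient) exposed to compounds; growth inhibition determined relative to vehicle.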

Values joined by “and” are separate entries in the source; they are usually repeats but may differ in a detail not shown here. Equal values may be shown once. This is part of a sample that, as a whole, favours compounds with a hit. Of some 79,000 tested, about 15% had one in any assay. A number with no mark means an inactive call. Active and inactive are the calls of the source. Cut-off read from the data, not from the text of the source: active = growth inhibition above about 70%; inactive = the rest.

For the compound `CCOC(=O)C(SC(S(=O)(=O)c1ccccc1)S(=O)(=O)c1ccccc1)C(=O)OCC`, the growth inhibition is 33.3% in test [1]; -1.75% in test [2]; 21.2% in test [3]; 21.6% in test [4]; -2.05% in test [5]; 25.6% in test [6].
Regarding `CCOC(=O)c1c[nH]c2c(Cl)c(Cl)ccc2c1=O`, the growth inhibition in test [1] is -4.65%; in test [2] it was -19.1%; in test [3] it was -1.1%; in test [4], 12.9%; in test [5], 9.25%; in test [6] it was -6.95%.
As for `CCCCNC(=S)NNC(=O)c1ccncc1`, the growth inhibition in test [1] is -0.35%; in test [2] it was 3.65%; in test [3], -0.55%; in test [4], 5.5%; in test [5], 10.7%; in test [6], 3.45%.
`Clc1ccccc1Nc1nc(Nc2ccccc2Cl)nc(Nc2ccccc2Cl)n1`: the growth inhibition in test [1] was 21.1%; in test [2] it was 19.4%; in test [3], 21.6%; in test [4] it was 37.9%; in test [5], 7.3%; in test [6], 5.95%.
For `COc1cccc2c1C(=O)c1c(O)c3c(c(O)c1C2=O)CC1(O)CC3OC1(C)OC` (centres undefined), the growth inhibition was 1.2% in test [1]; 9.1% in test [2]; -19.2% in test [3]; 24.2% in test [4]; -1.35% in test [5]; 2.65% in test [6].
For `CC(=O)C(C(C)=O)=C1CCCC(O)O1` (centres undefined), the growth inhibition was 20.4% in test [1]; -0.7% in test [2]; 4.55% in test [3]; 5.7% in test [4]; 2.65% in test [5]; 13.1% in test [6].
Take `COC(=O)CC1(C(=O)OC)NC(=O)c2cc(OC)c(Cl)cc2N1` (centres undefined): the growth inhibition is -4.2% in test [1]; 7.6% in test [2]; -7.1% in test [3]; 13.6% in test [4]; -4.9% in test [5]; -19.6% in test [6].
In the case of `CN(Cc1ccc(Cl)cc1)N=Nc1ccc(C(=O)O)cc1`, the growth inhibition in test [1] was -5.5%; in test [2], 4.4%; in test [3], 24.7%; in test [4], 25.8%; in test [5], 16.6%; in test [6], 24.6%.
Take `Cc1cc2ccccc2cn1`: the growth inhibition in test [1] was 1% and 29.1%; in test [2] it was -23.1% and 16.6%; in test [3], 5.55% and 19.2%; in test [4] it was -30.6% and -34.1%; in test [5], 5.95% and 10.8%; in test [6], 4.75% and 24.6%.
Regarding `COC(=O)CSc1cc(Cl)c(C)cc1S(=O)(=O)Nc1n[nH]c(N)n1`, the growth inhibition in test [1] is -14.2%; in test [2] it was -7.5%; in test [3], -11%; in test [4] it was -6.65%; in test [5] it was -9.75%; in test [6], 10.2%.
Turning to `O=S(=O)(O)c1ccc(Nc2ccccc2)cc1`, the growth inhibition in test [1] is -1.2% and 5.95%; in test [2], -38.8% and -24.1%; in test [3], -11%; in test [4], -18.3%; in test [5], 2%; in test [6], -20.9% and 6.2%.
For `CC(O)C(C(=O)O)N(CC1(O)OCC(O)C(O)C1O)N=O` (centres undefined), the growth inhibition was -4.5% in test [1]; -13.9% in test [2]; 11.3% in test [3]; 1.2% in test [4]; -2.65% in test [5]; -7.45% in test [6].
As for `O=C(Nc1ccc2c(c1)Cc1c(F)cccc1-2)C(F)(F)F`, the growth inhibition in test [1] was -4.8%; in test [2] it was -16.4%; in test [3], -3.95%; in test [4] it was -7.95%; in test [5], 9.45%; in test [6], 11.2%.
Turning to `CC(C(C#N)C(N)=O)C(C#N)C(N)=O` (centres undefined), the growth inhibition in test [1] was 10.2%; in test [2], 12.4%; in test [3], 5.5%; in test [4] it was -4.4%; in test [5], -23.9%; in test [6], 14.7%.
Consider `O=CC[C@]12CC(=O)OC(C=CC13OCCO3)C2`, for which the growth inhibition was 6.55% in test [1]; -9.4% in test [2]; -16.7% in test [3]; 17.6% in test [4]; 13.4% in test [5]; 9.05% in test [6].
For the compound `CC12CC[C@H](O)C(C)(C)[C@H]1CC[C@](C)(O)C2COc1ccc2ccc(=O)oc2c1` (some centres undefined), the growth inhibition is 86.3% (active) in test [1]; 75.2% (active) in test [2]; 85.6% (active) in test [3]; 37.1% in test [4]; 76.3% (active) in test [5]; 77.1% (active) in test [6].
Regarding `O=c1c2ccccc2c(=O)c2c1c1c(=O)c3ccccc3c(=O)c1c1c(=O)c3ccccc3c(=O)c21`, the growth inhibition was 22.2% in test [1]; 9.65% in test [2]; 30.2% in test [3]; 29.6% in test [4]; 0.5% in test [5]; 22.4% in test [6].
As for `CCCCCCCC1C(=O)OC2CC3C(C)=CC(=O)C(O)C3(C)C3C4(O)OCC23C1C(C)C4O` (centres undefined), the growth inhibition is 91.5% (active) in test [1]; 92.3% (active) in test [2]; 91% (active) in test [3]; 91.4% (active) in test [4]; 90.2% (active) in test [5]; 92.1% (active) in test [6].
As for `CC(=O)CC(=O)c1ccc(C(=O)CC(C)=O)cc1.[Fe]`, the growth inhibition was -8.1% in test [1]; -2.35% in test [2]; -8.3% in test [3]; 11.7% in test [4]; 14.4% in test [5]; 2.15% in test [6].
